tim10-1 inh = growth inhibitors of tim10-1 mutant yeast, primary screen, luminescence, uHTS; S. cerevisiae tim10-1 ts strain growth, BacTiter-Glo, 24 h; inhibition, % at 20 µM; 330,000 compounds, 2.2% hits;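 active = inhibition of at least 40%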;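 also: mutant grown at 25 °C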
TIM10 inh = growth inhibitors of isogenic TIM10 control yeast, primary screen, counter-screen for tim10-1 yeast inhibitor project, luminescence, uHTS; S. cerevisiae TIM10 strain growth, BacTiter-Glo luminescence, 24 h; inhibition, % at 10 µM; 330,000 compounds, 1.4% hits; AID 463195, 2010;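 active = inhibition of 40% or more at the single tested concentration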;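 also: wild-type TIM10 isogenic control strain grown at permissive 25 °C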
PfHsp90 yeast 2 = growth inhibition of PfHsp90-expressing yeast, primary screen, antimalarial PfHsp90 inhibitor project, S. cerevisiae, BacTiter-Glo luminescence, single point, set 2. AID 504621, 2011. BacTiter-Glo ATP, 48 h; yeast lacking PDR1 and PDR3 efflux regulators. inhibition, % at 9.4 µM. 310,000 compounds, 0.32% hits;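 active = every replicate shows inhibition above about 80%, whatever the replicate mean, limit read from the data; inconclusive = mean inhibition reaches the set limit but some replicate falls short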
tim23-1 inh = growth inhibitors of tim23-1 mutant yeast, primary screen, luminescence, uHTS | S. cerevisiae tim23-1 growth, BacTiter-Glo luminescence, 24 h | inhibition, % at 20 µM | 330,000 compounds, 1.3% hits;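 active = growth inhibition of the mutant yeast at or above 50%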;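 also: temperature-sensitive mutant grown at 25 °C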
SKKanGAS inh = S. pyogenes SKKanGAS growth inhibitors in kanamycin, primary screen, streptokinase expression inhibitor project, SKKanGAS strain, BacTiter-Glo luminescence. 6 h. inhibition, % at 7.5 µM. 300,000 compounds, 1.3% hits;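 active = mean replicate score, as percent of positive control median, at least 50; inconclusive = mean below 50 but one replicate at or above 50; inactive = mean and every replicate below 50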;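 also: strain carries kanamycin resistance gene driven by streptokinase promoter and grows in 40 µg/ml kanamycin; loss of luminescence reflects streptokinase promoter inhibition or plain growth inhibition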
tim10-1 conf = growth inhibitors of tim10-1 mutant yeast, confirmation, single concentration, luminescence, S. cerevisiae; shares compounds with tim10-1 inh; S. cerevisiae tim10-1 ts strain growth, BacTiter-Glo, 24 h; inhibition, % at 20 µM; 7,400 compounds, 56% hits;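 active = inhibition of yeast growth at or above a set limit in either of two repeat tests at 20 µM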;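 also: tim10-1 mutant grown at permissive 25 °C to find synthetic lethal compounds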
TIM10 conf = growth inhibitors of wild-type TIM10 yeast, confirmation, counter-screen for tim10-1 synthetic lethality project, single concentration, luminescence, S. cerevisiae; S. cerevisiae tim10 strain growth, BacTiter-Glo luminescence, 24 h; inhibition, % at 10 µM; shares compounds with TIM10 inh; 4,600 compounds, 63% hits;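 active = inhibition of yeast growth at or above a set limit in either of two replicates at 10 µM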; also: this counterscreen used the strain with wild-type TIM10
tim23-1 conf = tim23-1 mutant yeast growth inhibitors, confirmation, luminescence, single concentration. S. cerevisiae tim23-1 growth, BacTiter-Glo luminescence, 24 h. 4,400 compounds, 83% hits. inhibition, % at 20 µM. AID 463218, 2010. shares compounds with tim23-1 inh;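 active = inhibition above about 39% in either of two replicate wells at 20 µM, limit read from the data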;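 also: temperature-sensitive tim23-1 mutant grown at 25 °C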
Of the large screens only hits and unclear results are named; the others gave an inactive call (follow-up assays come after a bar, where shown). In the library only some 4.4% were active in any assay of this set; here they are far more common.

N/C(=N\OC(=O)c1cccc(F)c1)c1ccccc1	tim10-1 inh 55, TIM10 inh 61, tim23-1 inh 68 (no result: PfHsp90 yeast 2) | tim10-1 conf 56 | TIM10 conf 62 | tim23-1 conf 66
CC1=NN(c2cccc(C(=O)O)c2)C(=O)/C1=C\C=C/c1ccccc1	tim10-1 inh 42.5, TIM10 inh 47.5, tim23-1 inh 53.3 (no result: PfHsp90 yeast 2) | tim10-1 conf 46.7 | TIM10 conf 42.5 | tim23-1 conf 61.5
S=c1[nH]nc(C2CCCCC2)n1/N=C/c1ccccc1Br	tim10-1 inh 41.9, tim23-1 inh 51.6 | tim10-1 conf inactive | tim23-1 conf 63.3
CC(=O)C1=C(C)NC(SCC(=O)c2ccc(Cl)cc2Cl)=C(C#N)C1c1ccco1 (stereo not drawn)	tim10-1 inh 55, tim23-1 inh 53 | tim10-1 conf 43 | tim23-1 conf 50
COc1cc(OC)cc(-c2c(-c3cccs3)c3cc(-c4ccn[nH]4)ccc3n2C)c1	none (no result: SKKanGAS inh)
CCCn1c(NC(=O)c2ccc([N+](=O)[O-])o2)nc2ccccc21	tim10-1 inh 54.8, TIM10 inh 41.4, tim23-1 inh 50.5 | tim10-1 conf 48.8 | TIM10 conf 60.9 | tim23-1 conf 58.1
NNc1nc(-c2ccccc2)nc(-c2ccccc2)c1Br	tim10-1 inh 46.3, TIM10 inh 41.5, tim23-1 inh 56.7 | tim10-1 conf 33.3 | TIM10 conf inactive | tim23-1 conf 45.6
CCc1nc(N)nc(N)c1-c1ccc(NCCN)c([N+](=O)[O-])c1	none (no result: tim10-1 inh, TIM10 inh, tim23-1 inh, SKKanGAS inh)
CC1(C)CC(=O)C2=C(C1)NC(SCC(=O)Nc1ccccc1)=C(C#N)C21CCCCC1	none
O=C(O)c1cc([N+](=O)[O-])ccc1NCCCc1ccccc1	none
CC(C)(C)CC(=O)NC(=S)NCCc1ccccc1	none
Cc1cccc(Cn2c(O)c(N=NC(=S)Nc3ccccc3F)c3ccccc32)c1	none
Cc1ccc(C2CN(C)C3(C(=O)Nc4ccccc43)C23COc2ccccc2C3=O)cc1 (stereo not drawn)	tim10-1 inh 45.2, tim23-1 inh 53.2 | tim10-1 conf 37.4 | tim23-1 conf 47.3
COc1cccc(CCN2CCC(CNS(=O)(=O)c3cc(-c4cc(C)no4)ccc3C)CC2)c1	none
CCCn1c(=O)c(C(=O)NCc2ccccn2)c(O)c2ccccc21	tim10-1 inh 40.9, TIM10 inh 41.9, tim23-1 inh 60.3 (no result: SKKanGAS inh) | tim10-1 conf inactive | TIM10 conf 35.8 | tim23-1 conf 57.5
CCOc1ccc(N(CC(=O)NCc2ccc(F)cc2)C(=O)CCC(=O)Nc2nccs2)cc1	none
CCCCCCC(=O)O	none (no result: SKKanGAS inh)
CCCCCCCCCCCCCCCCCCNc1ccn(C2OC(COP(=O)(O)OCC3OC(n4cc(F)c(=O)[nH]c4=O)CC3O)C(O)C2O)c(=O)n1 (stereo not drawn)	none (no result: tim10-1 inh, TIM10 inh, tim23-1 inh, SKKanGAS inh)
O=S(=O)(Nc1ccc2ccccc2n1)c1ccccc1	none
O=S1(=O)C=C(Sc2nc3ccccc3s2)c2ccccc21	tim10-1 inh 69, TIM10 inh 77, tim23-1 inh 66 (no result: PfHsp90 yeast 2) | tim10-1 conf 65 | TIM10 conf 86 | tim23-1 conf inactive
O=C(c1ccccc1)c1cccc(NC(=O)c2ccc(Br)o2)c1	tim10-1 inh 45.1, TIM10 inh 74.6, tim23-1 inh 52.6 | tim10-1 conf 36.0 | TIM10 conf inactive | tim23-1 conf 76.8
Cc1nc2c(Br)cc(Br)cc2cc1O	tim10-1 inh 71, TIM10 inh 50, tim23-1 inh 76 | tim10-1 conf 61 | TIM10 conf 45 | tim23-1 conf 83
Cc1ccc2cc(C=C(C#N)C#N)c(N3CCCCC3)nc2c1	tim10-1 inh 55, TIM10 inh 45, tim23-1 inh 75 | tim10-1 conf 45 | TIM10 conf inactive | tim23-1 conf 73
COc1ccc(OC)c(C(C[N+](=O)[O-])c2c(C)cc3ccccn23)c1 (stereo not drawn)	tim10-1 inh 45.0, TIM10 inh 65.6, tim23-1 inh 85.2 | tim10-1 conf 61.2 | TIM10 conf 81.6 | tim23-1 conf 91.3
CCOc1cc(-c2cc(-c3ccc(N)cc3)nc(N)c2C#N)ccc1O	tim10-1 inh 41.3, tim23-1 inh 50.4 | tim10-1 conf inactive | tim23-1 conf 53.0
Cc1nc2c(-c3ccc(F)cc3)cnn2c(N)c1-c1ccccc1	tim10-1 inh 46, TIM10 inh 45, tim23-1 inh 74 | tim10-1 conf 35 | TIM10 conf 52 | tim23-1 conf 42
CC(=O)Nc1cccc(-c2cc(C)c3cc4c(cc3n2)OCO4)c1	none
Cc1cccc(Cn2cc(/C=C/[N+](=O)[O-])c3ccccc32)c1	tim10-1 inh 66, TIM10 inh 67, tim23-1 inh 67 (no result: PfHsp90 yeast 2) | tim10-1 conf 71 | TIM10 conf 82 | tim23-1 conf 74
CC(=O)Oc1cccc(/C=c2\sc3nc(-c4ccco4)nn3c2=O)c1	tim10-1 inh 54.3, tim23-1 inh 60.9 | tim10-1 conf 42.8 | tim23-1 conf 62.6
O=C(COC(=O)c1cc(S(=O)(=O)N2CCCCC2)ccc1N1CCOCC1)c1ccc(F)cc1	none
COc1cccc(/C=N/NC(=O)CNC(=O)C(c2ccccc2)c2ccccc2)c1O	none
COc1ccc(C(=S)N2CCOCC2)cc1OC(=O)c1ccc([N+](=O)[O-])cc1[N+](=O)[O-]	tim10-1 inh 60, TIM10 inh 71, tim23-1 inh 58 | tim10-1 conf 74 | TIM10 conf 68 | tim23-1 conf 68
O=C(Nc1cccc(Cl)c1)c1cc(N=Nc2ccc([N+](=O)[O-])cc2Cl)ccc1O	tim10-1 inh 70, tim23-1 inh 71 | tim10-1 conf 60 | tim23-1 conf 78
Cc1ccc(-c2nn(-c3ccccc3)cc2C(N)=O)o1	none
O=C(c1nnsc1S(=O)c1ccc(Cl)cc1)N1CCOCC1 (stereo not drawn)	tim10-1 inh 60.5, tim23-1 inh 57.4 | tim10-1 conf 42.4 | tim23-1 conf 90.0
CC1CCN(C2=NC(=O)/C(=C/c3ccccc3F)S2)CC1	tim10-1 inh 46, tim23-1 inh 52 | tim10-1 conf 35 | tim23-1 conf 53

Screening results: PubChem, several laboratories
